The results in this text go back to PubChem BioAssay (EPA / NIEHS).

As usually defined, the AC50 is the concentration at which the activity in the assay is half-maximal.

The structures appear in SMILES notation. Activity calls are given as the source filed them. How the source made its calls: active means hit-call score of the fitted dose curve at least 0.9, where 1 is the maximum; inactive means score below 0.9.

Test [1] in a line: ATG_CRE_CIS: Attagene CIS-FACTORIAL HepG2 Assay for human cAMP Responsive Element (CRE) binding protein 3 (AID 2282926). The conditions noted are these: HepG2 CRE cis-reporter, Attagene multiplexed mRNA; actives raise or lower the signal. The gist of the method:
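Capillary electrophoresis of 6-FAM-labelled, HpaI-digested PCR products quantified reporter transcripts. These came from HepG2 transiently transfected with cis-element reporters and exposed to test chemicals for 24 hours, with DMSO defining baseline activity.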

The nature of test [2]: ATG_CMV_CIS: Attagene CIS-FACTORIAL HepG2 Assay for human CMV (Internal Marker) (AID 2282928).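 Further: endpoint acts as a background internal control marker rather than a target.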 The settings on record: HepG2 CMV promoter reporter, transcription factor profiling; actives raise or lower the signal. The gist of the method:
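24 h chemical treatment, HepG2 with transient multi-reporter transfection; RNA → oligo(dT) RT → PCR → 6-FAM extension → HpaI digest → CE fluorescence. Bidirectional fit, DMSO negative control.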

The nature of test [3]: ATG_DR4_LXR_CIS: Attagene CIS-FACTORIAL HepG2 Assay for human Liver X Receptor (LXR), DR4 submotif (AID 2282929). The settings on record: HepG2 Attagene DR4 cis-reporter, mRNA transcription; actives raise or lower the signal. The procedure, abridged:
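Transiently transfected HepG2 liver cells; cis-regulated reporters; 24 h dosing. RT-PCR plus CE read-out of reporter mRNA. DMSO baseline, bidirectional curve fitting.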

Test [4] addresses Aryl hydrocarbon receptor (Homo sapiens) (UniProt P35869). The test is described as follows: ATG_Ahr_CIS: Attagene CIS-FACTORIAL HepG2 Assay for human Aryl Hydrocarbon Receptor (Ahr) (AID 2282930). The settings on record: HepG2 AhR cis-factorial reporter transcription; actives raise or lower the signal. The gist of the method:
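HepG2 cells transiently transfected with cis-element-driven multiplexed reporter units; endogenous AhR activity read as reporter mRNA 24 h after dosing, via RT-PCR, 6-FAM labelling, HpaI digestion and capillary electrophoresis. Bidirectional fit relative to DMSO.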

A short description of test [5]: ATG_AP_1_CIS: Attagene CIS-FACTORIAL HepG2 Assay for human Activator Protein 1 (AP-1) (AID 2282931). The settings on record: HepG2 Attagene cis-factorial AP-1 reporter mRNA; actives raise or lower the signal. The procedure, abridged: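 We transfected HepG2 cells transiently with a set of cis-regulated reporter transcription units, dosed them for 24 h, and quantified reporter mRNA via RT-PCR and capillary electrophoresis, scoring gain or loss of signal relative to DMSO.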

Test [6] can be described thus: ATG_BRE_CIS: Attagene CIS-FACTORIAL HepG2 Assay for human Bone Morphogenetic Protein (BMP) Response Element (BRE) (AID 2282933). The settings on record: HepG2 BMP response element reporter, Attagene transcription factor profiling; actives raise or lower the signal. The gist of the method:
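Endogenous transcription factor activity at a BMP response element was monitored in transfected HepG2 cells 24 h after dosing. Fluorescent RT-PCR products were resolved by capillary electrophoresis, and activity was fitted in both directions versus DMSO.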

The target in test [7] is Retinoic acid receptor alpha (Homo sapiens) (UniProt P10276). The test is described as follows: ATG_DR5_RAR_CIS: Attagene CIS-FACTORIAL HepG2 Assay for human Retinoic Acid Receptor Alpha (RARE), DR5 submotif (AID 2282934).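 On AC50: reporter responds to endogenous RAR alpha beta and gamma in HepG2 not RARA alone.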 The settings on record: HepG2 Attagene cis-factorial RARE DR5 reporter, mRNA; actives raise or lower the signal. The gist of the method: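 HepG2 cells transiently transfected with multiplexed reporter units; DR5 cis-element drives reporter through endogenous transcription factors. After 24 h dosing, reporter mRNA quantified by RT-PCR, fluorescent labeling, HpaI digestion and capillary electrophoresis; bidirectional fitting versus DMSO.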
Chain of Retinoic acid receptor alpha (Homo sapiens) (P10276 whole entry, looked up): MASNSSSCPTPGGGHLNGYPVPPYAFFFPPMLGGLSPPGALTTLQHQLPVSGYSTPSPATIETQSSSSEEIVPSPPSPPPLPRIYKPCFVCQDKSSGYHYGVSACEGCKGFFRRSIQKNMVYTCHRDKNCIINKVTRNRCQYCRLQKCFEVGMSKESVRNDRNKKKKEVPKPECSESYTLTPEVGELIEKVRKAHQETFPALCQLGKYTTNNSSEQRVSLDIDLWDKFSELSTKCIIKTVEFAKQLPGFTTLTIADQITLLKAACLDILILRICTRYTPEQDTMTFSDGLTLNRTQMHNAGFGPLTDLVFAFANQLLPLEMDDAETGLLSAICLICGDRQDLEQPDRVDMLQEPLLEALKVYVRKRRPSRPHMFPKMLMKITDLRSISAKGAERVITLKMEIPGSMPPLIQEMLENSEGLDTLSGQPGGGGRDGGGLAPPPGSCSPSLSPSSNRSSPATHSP

Test [8] has as its target Transcription factor E2F1 (Homo sapiens) (UniProt Q01094). The test can be described thus: ATG_E2F_CIS: Attagene CIS-FACTORIAL HepG2 Assay for human E2F Transcription Factor 1 (AID 2282935). The conditions noted are these: HepG2 Attagene cis-reporter, E2F reporter RNA transcripts; actives raise or lower the signal. The procedure, abridged: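 Transient MRTU transfection of HepG2; 24 h compound exposure; RNA → oligo(dT) RT → PCR → FAM label → HpaI cut → CE fluorescence. Gain/loss of signal fit against DMSO.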

Test [9] in a line: ATG_E_Box_CIS: Attagene CIS-FACTORIAL HepG2 Assay for human Enhancer Box (E-box) (AID 2282936). The settings on record: HepG2 E-box cis-reporter transcription, actives raise or lower the signal. The procedure, abridged:
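Transiently transfected HepG2, endogenous TF-driven reporters, 24 h dosing. Readout: RT-PCR plus capillary electrophoresis of fluorescent reporter fragments. Gain or loss of signal fitted bidirectionally against DMSO baseline.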

Test [10] is described as follows: ATG_M_61_CIS: Attagene CIS-FACTORIAL HepG2 Assay for M61 Transcription Factor (Internal Marker) (AID 2282937). The settings on record: HepG2 Attagene CIS-FACTORIAL M61 internal marker reporter; actives raise or lower the signal. The procedure, abridged: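 Multiplexed reporter mRNA assay, HepG2 human hepatoma cells, 24 h treatment. Signal: FAM-labelled, HpaI-digested RT-PCR fragments by CE. Fit: bidirectional, baseline DMSO.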

Test [11] is described as follows: ATG_EGR_CIS: Attagene CIS-FACTORIAL HepG2 Assay for human Early Growth Response 1 (EGR1) (AID 2282938). The conditions noted are these: HepG2 Attagene CIS-FACTORIAL EGR reporter mRNA; actives raise or lower the signal. The procedure, abridged:
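Multiplexed cis-reporter system in human hepatoma HepG2 cells, transiently transfected. Cells are dosed for 24 h; reporter transcripts are amplified, fluorescently tagged and sized by capillary electrophoresis, with DMSO as negative control.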

Test [12] can be described thus: ATG_M_19_CIS: Attagene CIS-FACTORIAL HepG2 Assay for M19 Transcription Factor (Internal Marker) (AID 2282939). The settings on record: HepG2 Attagene CIS-FACTORIAL M19 internal marker reporter; actives raise or lower the signal. The gist of the method:
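Background-control endpoint from a multiplexed HepG2 reporter panel. Cells carrying cis-regulated reporter constructs are treated 24 h, then reporter transcripts are amplified, fluorescently labelled and sized by capillary electrophoresis. DMSO defines baseline.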

Test [13] can be described thus: ATG_Ets_CIS: Attagene CIS-FACTORIAL HepG2 Assay for human Erythroblast Transformation Specific (ETS) (AID 2282941). The conditions noted are these: HepG2 ETS cis-reporter transcription, actives raise or lower the signal. The procedure, abridged: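 Cis-regulated reporter mRNA induction in HepG2 (transient transfection), 24 h exposure, RT-PCR plus capillary electrophoresis detection; DMSO serves as negative control and baseline.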

Test [14] addresses Hepatocyte nuclear factor 3-beta (Homo sapiens) (UniProt Q9Y261). The test can be described thus: ATG_FoxA2_CIS: Attagene CIS-FACTORIAL HepG2 Assay for human Forkhead box A2 (FOXA2) (AID 2282942). The settings on record: HepG2 cis-reporter transcription factor activity, 24 h; actives raise or lower the signal. The procedure, abridged:
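Multiplexed cis-element reporter assay in transiently transfected HepG2. Twenty-four hours post-dosing, RNA was reverse-transcribed, amplified, FAM-labelled, HpaI-digested and separated by CE. Activity gain or loss relative to DMSO.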

The nature of test [15]: ATG_FoxO_CIS: Attagene CIS-FACTORIAL HepG2 Assay for human Forkhead box O (FoxO) (AID 2282943). The settings on record: HepG2 Attagene cis-reporter, FoxO element, mRNA; actives raise or lower the signal. The gist of the method: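 HepG2 cells transiently transfected with cis-element-driven reporter units report endogenous FoxO activity. After 24 h chemical exposure, reporter mRNA quantified by RT-PCR, fluorescent labeling, HpaI digestion and capillary electrophoresis; bidirectional fit versus DMSO.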

Test [16] in a line: ATG_GATA_CIS: Attagene CIS-FACTORIAL HepG2 Assay for human GATA Binding Protein (AID 2282944). The conditions noted are these: HepG2 GATA cis-element reporter, Attagene multiplex mRNA; actives raise or lower the signal. The gist of the method:
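Endogenous transcription factor activity was captured through cis-promoter-driven reporters in transfected HepG2 cells. After 24 h exposure, reporter transcripts were quantified by RT-PCR with fluorescent capillary electrophoresis, and responses fitted both directions against DMSO.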

The nature of test [17]: ATG_GLI_CIS: Attagene CIS-FACTORIAL HepG2 Assay for human Zinc Finger Protein GLI1 (AID 2282945). The conditions noted are these: HepG2, Attagene cis-factorial reporter mRNA, GLI element; actives raise or lower the signal. The gist of the method:
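Transiently transfected HepG2 cells report endogenous transcription factor activity via cis-element-driven reporter units. After 24 h compound exposure, reporter mRNA was measured by RT-PCR with capillary electrophoresis; bidirectional fitting against DMSO baseline.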

A short description of test [18]: ATG_AP_2_CIS: Attagene CIS-FACTORIAL HepG2 Assay for human Activator Protein 2 (AP-2) (AID 2282932). The conditions noted are these: HepG2 AP-2 cis-reporter, Attagene transcription factor profiling; actives raise or lower the signal. The gist of the method: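 Read-out: fluorescent reporter mRNA via RT-PCR and capillary electrophoresis, 24 h post-dose in transiently transfected HepG2. Endogenous factors drive cis-promoter reporters; gain or loss of signal fitted bidirectionally against DMSO.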

Chain of Transcription factor E2F1 (Homo sapiens) (Q01094 whole entry, looked up): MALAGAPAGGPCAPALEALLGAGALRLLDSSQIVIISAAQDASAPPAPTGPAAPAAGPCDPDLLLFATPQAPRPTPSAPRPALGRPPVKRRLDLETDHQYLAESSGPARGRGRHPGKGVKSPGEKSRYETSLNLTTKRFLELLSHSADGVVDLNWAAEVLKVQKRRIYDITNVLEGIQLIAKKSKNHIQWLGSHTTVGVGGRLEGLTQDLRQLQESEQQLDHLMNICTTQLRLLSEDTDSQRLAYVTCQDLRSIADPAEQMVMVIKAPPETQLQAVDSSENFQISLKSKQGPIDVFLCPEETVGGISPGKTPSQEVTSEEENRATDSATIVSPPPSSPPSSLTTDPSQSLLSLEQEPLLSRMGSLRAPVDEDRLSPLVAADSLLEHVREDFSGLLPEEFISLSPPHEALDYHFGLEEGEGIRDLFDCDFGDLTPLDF
Chain of Aryl hydrocarbon receptor (Homo sapiens) (P35869 whole entry, looked up): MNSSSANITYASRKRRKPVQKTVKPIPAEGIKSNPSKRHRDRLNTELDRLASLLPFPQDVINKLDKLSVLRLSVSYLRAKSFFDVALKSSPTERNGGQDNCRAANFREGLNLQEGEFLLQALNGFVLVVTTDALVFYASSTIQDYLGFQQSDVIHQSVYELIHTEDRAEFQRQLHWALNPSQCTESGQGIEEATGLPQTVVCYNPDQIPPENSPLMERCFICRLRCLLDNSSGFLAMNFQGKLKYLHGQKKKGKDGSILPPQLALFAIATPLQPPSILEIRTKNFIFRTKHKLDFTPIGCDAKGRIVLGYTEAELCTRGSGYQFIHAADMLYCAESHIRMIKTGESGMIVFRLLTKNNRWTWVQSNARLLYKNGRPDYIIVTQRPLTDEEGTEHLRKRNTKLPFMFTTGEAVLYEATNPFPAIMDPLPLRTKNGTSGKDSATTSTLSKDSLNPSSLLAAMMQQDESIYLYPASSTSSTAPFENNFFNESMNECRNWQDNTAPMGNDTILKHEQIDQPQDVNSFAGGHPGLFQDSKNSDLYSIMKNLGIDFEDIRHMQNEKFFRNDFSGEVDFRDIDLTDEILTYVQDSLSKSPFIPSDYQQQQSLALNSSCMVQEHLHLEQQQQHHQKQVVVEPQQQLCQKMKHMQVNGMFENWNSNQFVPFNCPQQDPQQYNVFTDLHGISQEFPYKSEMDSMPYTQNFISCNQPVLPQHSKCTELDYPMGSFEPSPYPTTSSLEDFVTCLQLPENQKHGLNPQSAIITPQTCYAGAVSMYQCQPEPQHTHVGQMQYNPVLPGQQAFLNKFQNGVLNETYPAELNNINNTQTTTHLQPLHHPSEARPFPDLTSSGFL
Chain of Hepatocyte nuclear factor 3-beta (Homo sapiens) (Q9Y261 whole entry, looked up): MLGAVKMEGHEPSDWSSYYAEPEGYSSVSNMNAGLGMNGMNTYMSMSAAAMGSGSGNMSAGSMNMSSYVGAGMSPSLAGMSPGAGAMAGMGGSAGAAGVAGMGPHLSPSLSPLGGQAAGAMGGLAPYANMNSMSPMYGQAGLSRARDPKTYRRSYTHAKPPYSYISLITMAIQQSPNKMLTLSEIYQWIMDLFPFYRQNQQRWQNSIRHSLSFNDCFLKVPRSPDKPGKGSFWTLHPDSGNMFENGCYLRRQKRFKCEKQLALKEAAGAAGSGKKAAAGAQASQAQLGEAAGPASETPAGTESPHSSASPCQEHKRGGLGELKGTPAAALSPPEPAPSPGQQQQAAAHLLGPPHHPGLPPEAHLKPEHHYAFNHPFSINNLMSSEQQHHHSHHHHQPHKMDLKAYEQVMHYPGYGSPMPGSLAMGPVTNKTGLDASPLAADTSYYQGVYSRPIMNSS

As to `CCN(CC)N=O`, the compound was called inactive in [1], in test [2], in [3], in [4], in test [5] and in test [6]. For the same compound, the outcome in [7], in [8], in test [9], in test [10], in test [11] and in test [12] was inactive. Also, the result in test [13], in [14], in test [15], in [16] and in [17] was inactive.

For `O=C(O)C1C2CCC(O2)C1C(=O)O` (configuration not stated), the AC50 was 80.7 µM (active) in test [1]; 77.8 µM (active) in [2]; 59 µM (active) in [5]; 75.4 µM (active) in test [7]; 100 µM (active) in test [17]. Moreover, the compound was called inactive in test [3], in test [18], in test [6], in [8], in test [9] and in test [10]. Besides, the result in test [11], in [12], in test [13], in test [14], in test [15] and in [16] was inactive.

Consider `C1=Cc2cccc3cccc1c23`, for which the call in [1], in [2], in test [3], in [4], in test [6] and in [7] was inactive. In addition, the result in test [8], in test [9], in test [10], in test [11], in [12] and in [13] was inactive. Further, the compound was classed as inactive in [14], in test [15], in [16] and in test [17].

As to `CS(=O)(=O)NC(=O)c1cc(Oc2ccc(C(F)(F)F)cc2Cl)ccc1[N+](=O)[O-]`, the result in test [1], in test [2], in test [3], in test [4], in [18] and in test [6] was inactive. Besides, the call in test [7], in [8], in [9], in [10], in [11] and in [12] was inactive. The outcome in test [13], in test [14], in [15], in test [16] and in [17] was inactive.
